PLK1 PBD inh = qHTS for Inhibitors of PLK1-PDB (polo-like kinase 1 - polo-box domain): Primary Screen; Serine/threonine-protein kinase PLK1 (Homo sapiens), P53350; AID 720504, 2013; Plk1 PBD binding of FITC phosphopeptide, fluorescence polarization; actives 2.8% (n = 360,000); Potency, µM, inactives show max response, negative = inhibition, hits mostly inhibitors; also: potency is read from the fitted curve at half-maximal effect; series mostly up to about 57 µM; % is scaled to controls: 0 for no effect and ±100 for the full control effect; nearly all actives have a fitted effect of over 65% in size
Target sequence (P53350 whole entry, looked up, the tested form may be a part): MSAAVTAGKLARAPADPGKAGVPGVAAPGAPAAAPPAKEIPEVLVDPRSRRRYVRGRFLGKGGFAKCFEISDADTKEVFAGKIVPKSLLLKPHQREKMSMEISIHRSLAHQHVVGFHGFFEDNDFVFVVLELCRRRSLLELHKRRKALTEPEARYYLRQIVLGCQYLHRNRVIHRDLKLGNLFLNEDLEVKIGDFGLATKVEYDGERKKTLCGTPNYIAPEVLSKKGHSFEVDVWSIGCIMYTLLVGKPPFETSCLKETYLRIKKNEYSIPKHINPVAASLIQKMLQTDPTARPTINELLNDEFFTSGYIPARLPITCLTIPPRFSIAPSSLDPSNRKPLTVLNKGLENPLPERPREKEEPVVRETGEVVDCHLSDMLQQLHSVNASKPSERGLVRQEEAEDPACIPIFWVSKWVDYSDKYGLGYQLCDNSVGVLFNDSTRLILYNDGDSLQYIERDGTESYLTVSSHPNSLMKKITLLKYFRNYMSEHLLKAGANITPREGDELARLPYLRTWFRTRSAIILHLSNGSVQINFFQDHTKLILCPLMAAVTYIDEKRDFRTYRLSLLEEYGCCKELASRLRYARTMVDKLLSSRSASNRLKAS
PI5P4Ka inh = qHTS for Inhibitors of phosphatidylinositol 5-phosphate 4-kinase (PI5P4K); Phosphatidylinositol 5-phosphate 4-kinase type-2 alpha (Homo sapiens), P48426; PI5P4Kalpha enzyme, ADP-Glo luminescence, 60 min; hits give low values; max response, %; actives 1.2% (n = 330,000); AID 652105, 2013; active = max response of -50% or lower; inconclusive = between -30% and -50%; inactive = -30% or higher; also: value at the top dose of about 77 µM; % is scaled to controls: 0 for no effect and ±100 for the full control effect
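qHTS, 1536-well: enzyme/substrate mix, compound by pin tool, 5 microM ATP final; RT 60 min; ADP-Glo reagents 1 (45 min) then 2 (30 min); luminescence.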
JMJD2A Tudor inh = qHTS Assay for Inhibitors of JMJD2A-Tudor Domain; Lysine-specific demethylase 4A (Homo sapiens), O75164; AlphaScreen JMJD2A-Tudor / H3K4me3 peptide binding; Potency, µM (doses to about 114 µM), for inactives: at the highest dose activity change, negative = inhibition, usual class: inhibitors; actives 4.4% (n = 390,000); AID 504339, 2011; also: potency is read from the fitted curve at half-maximal effect; % is scaled to controls: 0 for no effect and ±100 for the full control effect; nearly all actives have a fitted effect of over 50% in size
BAZ2B inh = qHTS Assay for Inhibitors of BAZ2B; AlphaScreen BAZ2B-H3K14Ac peptide displacement; Bromodomain adjacent to zinc finger domain protein 2B (Homo sapiens), Q9UIF8; actives 4.4% (n = 360,000); Potency, µM (series often up to 114 µM), for inactives: top-dose activity change, negative = inhibition, hits mostly inhibitors; also: potency is read from the fitted curve at half-maximal effect; % is scaled to controls: 0 for no effect and ±100 for the full control effect; nearly all actives have a fitted effect of over 60% in size
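BAZ2B 50 nM plus b-H3(5-23)K14Ac 50 nM, PBS pH 7.4/0.01% Tween-20, 30 min RT; compound added (max 110 uM), 30 min RT; streptavidin donor/Ni-chelate acceptor beads 10 ug/mL final, 20 min dark; AlphaScreen read.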
HP1b binding inh = HTS for Inhibitors of HP1-beta Chromodomain Interactions with Methylated Histone Tails. Chromobox protein homolog 1 (Homo sapiens), P83916. actives 0.56% (n = 390,000). AID 540317, 2011. AlphaScreen HP1-beta / biotin-H3K9me3 peptide binding. Potency, µM (highest dose often 114 µM), without a hit: top-dose activity change, negative = inhibition, most hits filed as inhibitors; also: potency is read from the fitted curve at half-maximal effect; nearly all actives have a fitted effect of over 70% in size
Target sequence (P83916 whole entry, looked up): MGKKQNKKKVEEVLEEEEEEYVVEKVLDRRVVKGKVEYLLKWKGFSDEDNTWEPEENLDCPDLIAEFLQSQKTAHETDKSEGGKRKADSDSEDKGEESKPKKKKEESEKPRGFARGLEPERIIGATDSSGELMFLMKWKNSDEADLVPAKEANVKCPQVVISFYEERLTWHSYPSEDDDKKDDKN
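Compound inhibition of the preformed complex between 50 nM HP1-beta and 50 nM biotinylated H3K9me3 peptide was read by AlphaScreen. Buffer was PBS pH 7.4 with 0.01% Tween-20. Incubations ran 30 min at room temperature, with 10 ug/mL donor/acceptor beads.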
G9a block = qHTS Assay for Inhibitors of Histone Lysine Methyltransferase G9a | Potency, µM (top dose mostly 102 µM), for inactives: at the highest dose activity, negative = inhibition, usual class: inhibitors | Histone-lysine N-methyltransferase EHMT2 (Homo sapiens), Q96KQ7 | AID 504332, 2011 | actives 8.8% (n = 350,000) | G9a H3K9 monomethylation, AlphaScreen, 2 h; also: potency is read from the fitted curve at half-maximal effect; % is scaled to controls: 0 for no effect and ±100 for the full control effect; nearly all actives have a fitted effect of over 75% in size
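Using a bead-based AlphaScreen, monomethylated H3K9 product from 2 h room-temperature reactions (G9a 20 nM, peptide 500 nM, SAM 20 uM) was detected with 0.5 ug/mL rabbit anti-H3K9me1 antibody.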
Starred values were filed as active, the others as inactive; [ ] = remark or other dose. Sampled rows, rich in hits. Any-hit rate of the full collection: about 12%. Unless noted, calls follow the shape of the dose curve; as a rule, active = well fitted curve in the direction sought with a large enough effect; inconclusive = small, poorly fitted or top-dose-only effect, or another doubt; inactive = no such curve, though single readings can be large; an effect the other way counts as inactive or inconclusive.

Screening O=C(N/N=C/c1ccco1)Nc1ccccc1 returned PLK1 PBD inh -2.9%, PI5P4Ka inh -0.5, JMJD2A Tudor inh -10.5%, BAZ2B inh 2.4%, HP1b binding inh -0.2% and G9a block 79.4µM*.
For COc1cc(C(=O)N/N=C(\C)c2ccccn2)cc(OC)c1OC the results were PLK1 PBD inh -3.0%, PI5P4Ka inh -7.3, JMJD2A Tudor inh -19.0%, BAZ2B inh -16.9%, HP1b binding inh 19.6% and G9a block 63.4%.
`O=c1[nH]n(-c2ccccc2)c(=O)c2ccccc12` gave PLK1 PBD inh -9.4%, PI5P4Ka inh 3.9, JMJD2A Tudor inh -18.6%, BAZ2B inh 11.7%, HP1b binding inh 3.6% and G9a block 2.6%.
For COc1ccc(/C=C2\SC(N)=NC2=O)cc1Br the results were PLK1 PBD inh -20.9%, PI5P4Ka inh -50.9*, JMJD2A Tudor inh -35.0%, BAZ2B inh inconclusive and HP1b binding inh 16.8%.
`NNc1ncnc2sc3c(c12)CCC3` gave PLK1 PBD inh -13.6%, PI5P4Ka inh -27.6, JMJD2A Tudor inh 22.4µM*, BAZ2B inh 17.8µM*, HP1b binding inh -1.6% and G9a block -12.7%.
For CC(=O)Nc1ccc(SCc2c(C)noc2C)cc1 the results were PLK1 PBD inh 21.2µM*, PI5P4Ka inh -3.5, JMJD2A Tudor inh -5.3%, BAZ2B inh 1.3%, HP1b binding inh 48.4% and G9a block -5.2%.
Screening Fc1cccc(Cl)c1C1Nc2cccc3cccc(c23)N1 returned PLK1 PBD inh -18.6%, PI5P4Ka inh -19.7, JMJD2A Tudor inh inconclusive, BAZ2B inh 31.6µM* and HP1b binding inh -15.5%.
`Cc1cc(=O)nc2c3ccccc3n(CC(=O)NC(C)c3ccc4c(c3)OCCO4)n12` (configuration not stated) gave PLK1 PBD inh -2.1%, PI5P4Ka inh -2.2, JMJD2A Tudor inh -1.5%, BAZ2B inh -25.4%, HP1b binding inh 39.5% and G9a block -0.7%[59 µM].
`CCOC(=O)c1c(N2C(=O)C=CC2=O)sc(C)c1C` gave PLK1 PBD inh 5.32µM*, JMJD2A Tudor inh 20µM*, BAZ2B inh inconclusive, HP1b binding inh inconclusive and G9a block inconclusive.
`Cc1ccc(OCC(=O)Nc2cc(C(=O)O)cc(C(=O)O)c2)cc1C` gave PLK1 PBD inh 2.99µM*, PI5P4Ka inh -55.0*, JMJD2A Tudor inh 8.91µM*, BAZ2B inh -12.8%, HP1b binding inh -11.1% and G9a block inconclusive.
`CC1(C)Cc2c(C#N)c(NCCN3CCOCC3)nc(-c3ccco3)c2CO1` gave PLK1 PBD inh -3.8%, JMJD2A Tudor inh -9.0%, HP1b binding inh 27.0% and G9a block -12.0%[59 µM].
For CCN(CC)c1nc(N)c2c(N)n(-c3ccccc3C)c(=S)c(C#N)c2c1C#N the results were PLK1 PBD inh 26.7µM*, PI5P4Ka inh inconclusive, JMJD2A Tudor inh 39.8µM*, BAZ2B inh -31.5%, HP1b binding inh inconclusive and G9a block -48.5%[2.33 µM].
For C[C@@H](NC(=O)CN(c1ccccc1)S(=O)(=O)N(C)C)c1ccccc1 the results were JMJD2A Tudor inh -4.1%, BAZ2B inh 2.3%, HP1b binding inh 42.4% and G9a block 5.7%[59 µM].
Screening COc1ccc2nc(N(CCN(C)C)C(=O)c3ccc4ncsc4c3)sc2c1 returned PLK1 PBD inh 0.2% and PI5P4Ka inh -19.1.
For COc1ccc(N2C(=O)C(CC(=O)Nc3ccccc3)N(CCC3=CCCCC3)C2=O)cc1 (configuration not stated) the results were JMJD2A Tudor inh -3.6%, BAZ2B inh -3.2%, HP1b binding inh 46.0% and G9a block -2.2%[59 µM].
For Cc1ccc(S(=O)(=O)N2[C@@H](c3ccc(Cl)cc3)C(C(=O)O)=CC[C@H]2c2cccc(C)c2)cc1 the results were PLK1 PBD inh inconclusive, PI5P4Ka inh -0.1, JMJD2A Tudor inh -20.0%, BAZ2B inh 4.4%, HP1b binding inh 22.1% and G9a block 8.4%[2.33 µM].
Screening Cc1ccc(S(=O)(=O)N2CCOCC2)cc1C(=O)NCCCN1CCCC1=O returned PLK1 PBD inh -0.3% and PI5P4Ka inh -0.8.
For CC(C)C(=O)N1CCCC1(C)C(=O)Nc1ccc2c(c1)OCO2 (configuration not stated) the results were PLK1 PBD inh -12.4% and PI5P4Ka inh -3.3.
For CC(=O)NC(c1ccc(F)c(F)c1)c1nc(-c2cnn(C)c2)cs1 (configuration not stated) the results were PLK1 PBD inh -9.0% and PI5P4Ka inh 0.8.
For Cc1nn(-c2ccccc2)c(C)c1C(=O)OC(C)C(=O)NC1CCCCC1C (configuration not stated) the results were PLK1 PBD inh -8.7%, PI5P4Ka inh 7.0, JMJD2A Tudor inh -11.9%, BAZ2B inh -0.9%, HP1b binding inh 22.5% and G9a block inconclusive.
For CCCCOc1ccc(C2=NC(c3cccs3)=Nc3ccc(CC)cc3N2)cc1 the results were JMJD2A Tudor inh inconclusive, BAZ2B inh inconclusive, HP1b binding inh -11.6% and G9a block inconclusive.
For CCOc1cc(/C=C2/C(=O)ON=C2C)ccc1OCc1ccc(F)cc1 the results were PLK1 PBD inh inconclusive, JMJD2A Tudor inh 5.0%, BAZ2B inh -24.2%, HP1b binding inh 10.0% and G9a block inconclusive.
Screening COc1ccc(-c2cccc(NC(=O)COc3ccc(Cl)cc3)c2)nn1 returned PLK1 PBD inh -7.9%, PI5P4Ka inh 3.8, JMJD2A Tudor inh -6.5%, BAZ2B inh inconclusive, HP1b binding inh 27.8% and G9a block 0.1%.
For CCc1nc(SCC(=O)c2cccc([N+](=O)[O-])c2)n[nH]1 the results were PLK1 PBD inh -3.0%, PI5P4Ka inh -20.0, JMJD2A Tudor inh 39.8µM*, BAZ2B inh 0.4%, HP1b binding inh inconclusive and G9a block inconclusive.
Cc1cccc(C(=O)N2CCC(=O)N(C(COCc3cccc(Cl)c3)Cc3ccccc3)CC2)c1 (configuration not stated) was read as PLK1 PBD inh -4.7%, PI5P4Ka inh 9.2, JMJD2A Tudor inh -17.1%, BAZ2B inh -7.8%, HP1b binding inh 57.4% and G9a block 79.4µM*.

Screens deposited in PubChem by National Center for Advancing Translational Sciences (NCATS).
